Source: PubChem BioAssay (NCATS)
Records with an inconclusive call do not appear. The source made the active and inactive calls. Calls come from the whole dose curve; as a rule, active = well fitted curve in the direction sought with a large enough effect; inconclusive = small, poorly fitted or top-dose-only effect, or another doubt; inactive = no such curve, though single readings can be large; an effect the other way counts as inactive or inconclusive.

Experiments:
[1] = qHTS of pediatric cancer cell lines to identify multiple opportunities for drug repurposing: Primary screen for BT-37 cells (AID 1347094);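 for activity change, negative = cytotoxic: series mostly up to about 57 µM; plate controls were DMSO for no effect and bortezomib for full effect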
Procedure, shortened: (§1)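 Readout: CellTiter-Glo luminescence, 48 h treatment. Controls DMSO (neutral) and bortezomib 2.3 µM final (positive). Potency and efficacy taken from primary-screen concentration-response curves.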

[2] = qHTS of pediatric cancer cell lines to identify multiple opportunities for drug repurposing: Primary screen for NB-EBc1 cells (AID 1347095);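 for activity change, negative = cytotoxic: plate controls were DMSO neutral control for no effect and bortezomib for full effect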
Procedure, shortened: as §1

[3] = qHTS of pediatric cancer cell lines to identify multiple opportunities for drug repurposing: Primary screen for U-2 OS cells (AID 1347096); note: nearly all actives have a fitted effect of over 50% in size;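 for activity change, negative = cytotoxic: plate controls were DMSO wells for no effect and bortezomib positive control wells for full effect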
Procedure, shortened: (§2)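 Cells (500-1,000/well) in growth media were settled 5 h at 37 degrees C, then given compounds for 48 h. Viability was read as CellTiter-Glo luminescence. Primary runs used MIPE at 11 points (0.78 nM-46 µM) and NPC at 8 points (0.59 nM-46 µM); follow-ups used 11 points.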

[4] = qHTS of pediatric cancer cell lines to identify multiple opportunities for drug repurposing: Primary screen for Saos-2 cells (AID 1347097); note: nearly all actives have a fitted effect of over 40% in size; for activity change, negative = cytotoxic: % is set by controls: 0 for no effect and ±100 for the full control effect
Procedure, shortened: as §1

[5] = qHTS of pediatric cancer cell lines to identify multiple opportunities for drug repurposing: Primary screen for SK-N-SH cells (AID 1347098); note: nearly all actives have a fitted effect of over 65% in size; for activity change, negative = cytotoxic: % is set by controls: 0 for no effect and ±100 for the full control effect
Procedure, shortened: (§3)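 Cells (500-1,000/well) rested 5 h, then received compounds for 48 h; metabolically active cells were measured by CellTiter-Glo luminescence. Final concentrations spanned up to 46 µM (MIPE, 11-point) or 0.59 nM-46 µM (NPC, 8-point) in primary screens, 11-point in follow-ups.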

[6] = qHTS of pediatric cancer cell lines to identify multiple opportunities for drug repurposing: Primary screen for LAN-5 cells (AID 1347100);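 for activity change, negative = cytotoxic: plate controls were DMSO neutral control for no effect and bortezomib positive control for full effect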
Procedure, shortened: as §2

[7] = qHTS of pediatric cancer cell lines to identify multiple opportunities for drug repurposing: Primary screen for BT-12 cells (AID 1347101); note: nearly all actives have a fitted effect of over 25% in size;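 for activity change, negative = cytotoxic: plate controls were DMSO for no effect and bortezomib positive control for full effect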
Procedure, shortened: as §3

[8] = qHTS of pediatric cancer cell lines to identify multiple opportunities for drug repurposing: Primary screen for Rh18 cells (AID 1347102); note: nearly all actives have a fitted effect of over 65% in size; for activity change, negative = cytotoxic: % is set by controls: 0 for no effect and ±100 for the full control effect
Procedure, shortened: as §2

[9] = qHTS of pediatric cancer cell lines to identify multiple opportunities for drug repurposing: Primary screen for OHS-50 cells (AID 1347103); note: nearly all actives have a fitted effect of over 40% in size;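 for activity change, negative = cytotoxic: plate controls were DMSO neutral control for no effect and bortezomib positive control for full effect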
Procedure, shortened: as §3

[10] = qHTS of pediatric cancer cell lines to identify multiple opportunities for drug repurposing: Primary screen for RD cells (AID 1347104); note: nearly all actives have a fitted effect of over 55% in size;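 for activity change, negative = cytotoxic: plate controls were DMSO for no effect and bortezomib for full effect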
Procedure, shortened: as §1

[11] = qHTS of pediatric cancer cell lines to identify multiple opportunities for drug repurposing: Primary screen for MG 63 (6-TG R) cells (AID 1347105); note: nearly all actives have a fitted effect of over 50% in size; for activity change, negative = cytotoxic: % is set by controls: 0 for no effect and ±100 for the full control effect
Procedure, shortened: as §1

[12] = qHTS of pediatric cancer cell lines to identify multiple opportunities for drug repurposing: Primary screen for control Hh wild type fibroblast cells (AID 1347106); note: nearly all actives have a fitted effect of over 55% in size;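 for activity change, negative = cytotoxic: series mostly up to about 46 µM; % is set by controls: 0 for no effect and ±100 for the full control effect; a drop in luminescence marks cytotoxicity and a rise apparent proliferation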
Procedure, shortened: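 Viability after 48 h compound treatment at 37C, 500-1,000 cells/well, read as ATP luminescence with CellTiter-Glo. Primary screens used 11-point (MIPE, 0.78 nM-46 µM) or 8-point (NPC, 0.59 nM-46 µM) final concentrations; follow-up screens used 11-point dilutions.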

[13] = qHTS of pediatric cancer cell lines to identify multiple opportunities for drug repurposing: Primary screen for NB1643 cells (AID 1347099); note: nearly all actives have a fitted effect of over 50% in size;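 for activity change, negative = cytotoxic: plate controls were DMSO neutral control for no effect and bortezomib positive control for full effect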
Procedure, shortened: as §1

[14] = qHTS of pediatric cancer cell lines to identify multiple opportunities for drug repurposing: Primary screen for Rh41 cells (AID 1347108); note: nearly all actives have a fitted effect of over 70% in size;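 for activity change, negative = cytotoxic: series mostly up to about 46 µM; luminescence drop marks cytotoxic hits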
Procedure, shortened: as §1

[15] = qHTS of pediatric cancer cell lines to identify multiple opportunities for drug repurposing: Confirmatory screen for NB1643 cells (AID 1347109); note: nearly all actives have a fitted effect of over 45% in size;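 for activity change, negative = cytotoxic: plate controls were DMSO for no effect and bortezomib for full effect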
Procedure, shortened: as §2

[16] = qHTS of pediatric cancer cell lines to identify multiple opportunities for drug repurposing: Confirmatory screen for A673 cells (AID 1347110);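 note: cells exposed to compound for 48 h before the viability read; nearly all actives have a fitted effect of over 65% in size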
Procedure, shortened: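 A673 cells at 500-1,000 cells/well were dosed 5 h after plating, in dilution series up to 46 uM final; primary runs used 8 or 11 points and confirmatory runs used 11 points. Viability was read by CellTiter-Glo luminescence after 48 h, against DMSO and 2.3 uM bortezomib controls.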

[17] = qHTS of pediatric cancer cell lines to identify multiple opportunities for drug repurposing: Confirmatory screen for SK-N-MC cells (AID 1347111);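 note: cells exposed to compound for 48 h before the readout; nearly all actives have a fitted effect of over 70% in size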
Procedure, shortened: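 Metabolically active cells were quantified by ATP-dependent luminescence (CellTiter-Glo, 15 min at room temperature) following 48 h treatment. Cells had been plated at 500-1,000 per well and settled for 5 h beforehand.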

[18] = qHTS of pediatric cancer cell lines to identify multiple opportunities for drug repurposing: Confirmatory screen for LAN-5 cells (AID 1347113); note: nearly all actives have a fitted effect of over 65% in size
Procedure, shortened: as §2

[19] = qHTS of pediatric cancer cell lines to identify multiple opportunities for drug repurposing: Primary screen for Rh30 cells (AID 1347107); note: nearly all actives have a fitted effect of over 75% in size
Procedure, shortened: as §2

[20] = qHTS of pediatric cancer cell lines to identify multiple opportunities for drug repurposing: Confirmatory screen for BT-12 cells (AID 1347112); note: nearly all actives have a fitted effect of over 55% in size
Procedure, shortened: as §2
Potency is the fitted concentration of half-maximal effect.

Nc1ccn(C[C@@H](CO)OCP(=O)(O)O)c(=O)n1
inactive: Potency [1] | Potency [2] | Potency [3] | Potency [4] | Potency [5] | Potency [6] | Potency [7] | Potency [8] | Potency [9] | Potency [10] | Potency [11] | Potency [12]

CC(C)C[C@H](NC(=O)CNC(=O)c1cc(Cl)ccc1Cl)B1OC(=O)CC(CC(=O)O)(C(=O)O)O1 (stereo not given in full)
active: Potency [1] 344 nM | Potency [2] 469 nM | Potency [3] 0.743 µM | Potency [4] 372 nM | Potency [5] 0.215 µM | Potency [13] 0.372 µM | Potency [7] 217 nM | Potency [8] 209 nM | Potency [9] 193 nM | Potency [10] 0.332 µM | Potency [11] 148 nM | Potency [12] 1.05 µM | Potency [14] 296 nM | Potency [15] 261 nM | Potency [16] 293 nM | Potency [17] 0.131 µM | Potency [18] 233 nM

COc1cc(CCc2cc(NC(=O)c3ccc(N4C[C@@H](C)N[C@@H](C)C4)cc3)n[nH]2)cc(OC)c1
active: Potency [1] 27300 nM | Potency [2] 14800 nM | Potency [3] 23.5 µM | Potency [4] 5900 nM | Potency [5] 6.07 µM | Potency [6] 4.18 µM | Potency [7] 27300 nM | Potency [8] 5900 nM | Potency [9] 5440 nM | Potency [10] 16.6 µM | Potency [12] 33.2 µM | Potency [19] 18.7 µM | Potency [14] 5900 nM

CC(=O)N1CCN(c2ccc(OCc3nn(C)c(C)c3-c3cccc4c(CCCOc5cccc6ccccc56)c(C(=O)O)n(Cc5cccnc5)c34)cc2)CC1
active: Potency [1] 485 nM | Potency [2] 418 nM | Potency [3] 3.72 µM | Potency [4] 3720 nM | Potency [5] 3.83 µM | Potency [7] 2430 nM | Potency [8] 590 nM | Potency [9] 109 nM | Potency [10] 1.66 µM | Potency [11] 14800 nM | Potency [12] 0.526 µM | Potency [14] 743 nM | Potency [17] 20.8 µM
inactive: Potency [15] | Potency [20]

O=C1NC(=O)C(=Cc2ccc3nccc(-c4ccncc4)c3c2)S1
active: Potency [1] 432 nM | Potency [2] 118 nM | Potency [3] 1.87 µM | Potency [4] 372 nM | Potency [5] 1.36 µM | Potency [6] 0.743 µM | Potency [7] 385 nM | Potency [8] 469 nM | Potency [9] 38.5 nM | Potency [10] 0.372 µM | Potency [11] 74.3 nM | Potency [14] 590 nM | Potency [15] 6570 nM

O=C(O)CCCCCC(=O)NN=C1CCCC1
inactive: Potency [1] | Potency [2] | Potency [3] | Potency [4] | Potency [13] | Potency [6] | Potency [7] | Potency [8] | Potency [9] | Potency [10] | Potency [11] | Potency [12]

CCN1CCN(C(=O)N[C@H](C(=O)N[C@@H]2C(=O)N3C(C(=O)O)=C(CSc4nnnn4C)CS[C@@H]23)c2ccc(O)cc2)C(=O)C1=O
inactive: activity change, negative = cytotoxic [1] 17.1% [at 11.5 µM] | activity change, negative = cytotoxic [2] 14.5% [at 9.22 µM] | activity change, negative = cytotoxic [3] 20.8% [at 9.22 µM] | activity change, negative = cytotoxic [4] 18.2% [at 9.22 µM] | activity change, negative = cytotoxic [13] 17.1% [at 9.22 µM] | activity change, negative = cytotoxic [6] -3.47% [at 9.22 µM] | activity change, negative = cytotoxic [7] 17.1% [at 11.5 µM] | activity change, negative = cytotoxic [8] 10.3% [at 9.22 µM] | activity change, negative = cytotoxic [9] 20.3% [at 11.5 µM] | activity change, negative = cytotoxic [10] 6.64% [at 9.22 µM] | activity change, negative = cytotoxic [11] 4.31% [at 9.22 µM] | activity change, negative = cytotoxic [12] -2.3% [at 9.22 µM]

C=CC1=C(C(=O)O)N2C(=O)[C@@H](NC(=O)C(=NO)c3csc(N)n3)[C@H]2SC1
inactive: Potency [1] | Potency [2] | Potency [3] | Potency [4] | Potency [13] | Potency [6] | Potency [7] | Potency [8] | Potency [9] | Potency [10] | Potency [11] | Potency [12] | Potency [19]

O=C(O)C[C@H](O)C[C@H](O)C=Cc1c(C2CC2)nc2ccccc2c1-c1ccc(F)cc1
active: Potency [1] 15300 nM | Potency [2] 20900 nM | Potency [3] 9.35 µM | Potency [4] 833 nM | Potency [5] 4.82 µM | Potency [13] 9.35 µM | Potency [7] 273 nM | Potency [9] 3060 nM | Potency [10] 18.7 µM | Potency [11] 1480 nM | Potency [14] 4690 nM | Potency [16] 2330 nM | Potency [17] 4.65 µM

CN1CCc2c(c3ccccc3n2Cc2ccc(C(=O)NO)cc2)C1
active: Potency [1] 30600 nM | Potency [2] 20900 nM | Potency [3] 23.5 µM | Potency [4] 18700 nM | Potency [5] 24.1 µM | Potency [13] 16.6 µM | Potency [6] 16.6 µM | Potency [9] 13700 nM | Potency [10] 16.6 µM | Potency [14] 13200 nM
inactive: Potency [12]

Cn1cc(CNCC2CCN(c3ncc(C(=O)NO)cn3)CC2)c2ccccc21
active: Potency [1] 109 nM | Potency [2] 93.5 nM | Potency [3] 0.469 µM | Potency [4] 148 nM | Potency [5] 0.121 µM | Potency [13] 0.148 µM | Potency [7] 193 nM | Potency [8] 37.2 nM | Potency [10] 0.187 µM | Potency [11] 187 nM | Potency [12] 2.64 µM | Potency [19] 1.18 µM | Potency [14] 148 nM | Potency [15] 165 nM | Potency [16] 104 nM | Potency [20] 369 nM

C[C@@H](Cc1cc2c(c(C(N)=O)c1)N(CCCO)CC2)NCCOc1ccccc1OCC(F)(F)F
inactive: Potency [1] | Potency [2] | Potency [3] | Potency [4] | Potency [5] | Potency [13] | Potency [6] | Potency [8] | Potency [10] | Potency [11] | Potency [12] | Potency [19] | Potency [14]
